# C diff growth: C. difficile growth inhibition | Clostridium difficile clinical isolate growth, OD600, 24 h; active compounds read low | growth activity, negative = inhibition, % at 16 µg/mL (by protocol) | 86,000 compounds, 0.25% hits;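 active = mean growth activity at or below -80% and every replicate also at or below -80%; inconclusive = mean at or below -80% but some replicate above -80%; inactive = mean growth activity above -80%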;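 also: 0% = DMSO wells and -100% = levofloxacin 16 µg/mL wells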
# T cruzi growth-1: blocks T. cruzi growth in NIH3T3 culture; T. cruzi beta-gal in NIH3T3, GalScreen luminescence, 90 h; 77,000 compounds, 5.9% hits; inhibition, % at 8.34 µM; AID 624255;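 active = mean inhibition above about 93%, with at least 55% of replicates each passing it, limit read from the data, passing the limit was not always enough; inconclusive = only one of those two conditions holds; inactive = neither condition holds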
# Pf Dd2 growth: inhibitors of Plasmodium falciparum Dd2 growth; P. falciparum Dd2 growth, SYBR Green, 72 h; active compounds read low; activity change, % at 10 µM; 94,000 compounds, 2.3% hits; in the data active = activity change below about -80%; inconclusive = no clear call, values can overlap the other calls
# T cruzi growth-2: blocks T. cruzi growth in NIH3T3 host cells; shares compounds with T cruzi growth-1; T. cruzi beta-gal in NIH3T3, GalScreen luminescence, 90 h; inhibition, % at 8.35 µM; 5,600 compounds, 72% hits; AID 651739;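 active = mean replicate inhibition above about 95% and at least 55% of replicates individually reaching it, limit read from the data; inconclusive = only one of the two criteria is met; inactive = neither criterion is met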
# T cruzi growth-3: inhibitors of T. cruzi proliferation; shares compounds with T cruzi growth-1; T. cruzi beta-gal in NIH3T3, GalScreen luminescence, 90 h; inhibition, % at 2.09 µM; 5,600 compounds, 21% hits; AID 651740;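 active = mean inhibition above about 95%, with at least 55% of replicates also reaching it, limit read from the data; inconclusive = meets just one of the two conditions; inactive = meets neither condition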;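 also: plate controls were neutral control median for no effect and positive control median for full effect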
# 3T3 cytotox: cytotoxicity in mouse NIH/3T3 fibroblasts; NIH/3T3 viability, CellTiter-Glo ATP luminescence, 90 h; AID 651742; cytotoxicity (signal decrease), % at 8.35 µM; 5,600 compounds, 14% hits; shares compounds with T cruzi growth-1;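 active = mean signal decrease across replicates above about 35% based on untreated-well scatter, with enough replicates individually passing, limit read from the data; inconclusive = no rule stated though some were filed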;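 also: 0% = median of neutral control wells and 100% = median of positive control wells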
# 3T3 cytotox 2: kills mouse NIH/3T3 fibroblasts. shares compounds with T cruzi growth-1. NIH/3T3 viability, CellTiter-Glo ATP luminescence, 90 h. inhibition, % at 24.9 µM. 5,600 compounds, 56% hits;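 active = mean loss of cell viability signal at or above a set limit, and enough replicates individually reaching it; inconclusive = meets only the mean limit or only the replicate share; inactive = meets neither condition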;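 also: 0% = median of neutral control wells and 100% = median of positive control wells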
# * = called active by the depositor; ? = inconclusive; / = not tested or not shown. Rows were chosen to be rich in hits. Some 6.7% of all compounds tested hit in one or more screens of this group.
SMILES,C diff growth,T cruzi growth-1,Pf Dd2 growth,T cruzi growth-2,T cruzi growth-3,3T3 cytotox,3T3 cytotox 2
COc1cccc(C#Cc2ccc3c(c2)O[C@@H](CN(C)C(=O)c2ccccn2)[C@@H](C)CN([C@H](C)CO)S3(=O)=O)c1,-3,?,-73,/,/,/,/
Cc1noc(C)c1NC(=O)Nc1ccc2c(c1)C(=O)N([C@H](C)CO)C[C@H](C)[C@@H](CN(C)C(=O)Nc1ccc(C(F)(F)F)cc1)OCCCC[C@H](C)O2,0,70,-77,/,/,/,/
CCC(=O)Nc1ccc2c(c1)C(=O)N(C)C[C@H](OC)[C@@H](C)CN(C(=O)c1ccncc1)[C@@H](C)CO2,/,8,7,/,/,/,/
COC(=O)C[C@@H]1CC[C@H]2[C@@H](COc3ccc(NC(=O)c4cnccn4)cc3C(=O)N2C)O1,-5,-7,2,/,/,/,/
C[C@H](CO)N1C[C@H](C)[C@@H](CN(C)C(=O)C2CCOCC2)Oc2cc(C3=CCCC3)ccc2S1(=O)=O,-3,?,-24,67,6,20,29*
CC(C)CC#Cc1ccc([C@H]2[C@H]3CN(C(=O)NC4CCCC4)CCCCN3[C@H]2CO)cc1,8,?,-6,110*,51,9,104*
COc1ccc(-c2ccc3n(c2=O)C[C@@H]2[C@@H](CO)[C@H](C(=O)N(C)C)N(CC4CCCC4)[C@H]32)cc1,-4,-4,/,/,/,/,/
CC(C)CC#Cc1ccc2c(c1)O[C@H](CN(C)C(=O)Nc1ccccc1)[C@H](C)CN([C@H](C)CO)S2(=O)=O,23,126*,-65,100*,107*,-10,106*
Cc1noc(C)c1NC(=O)N(C)C[C@@H]1Oc2ccc(N(C)C)cc2C(=O)N([C@H](C)CO)C[C@H]1C,3,106*,-28,-94,3,-18,10
C[C@H](CO)N1C[C@H](C)[C@H](CN(C)C)Oc2cc(-c3cccc(C#N)c3)ccc2S1(=O)=O,-2,-124,14,/,/,/,/
C[C@H](CO)N1C[C@H](C)[C@H](CN(C)S(=O)(=O)c2cn(C)cn2)Oc2ccc(NC(=O)C3CC3)cc2C1=O,/,-21,11,/,/,/,/
Cc1ccc(-c2cnc3c(c2)C(=O)N([C@@H](C)CO)C[C@H](C)[C@@H](CN(C)Cc2ccccc2F)O3)cc1,9,115*,-23,15,-30,-4,4
CN1c2ccc(-c3cccc(C#N)c3)cc2[C@H]2[C@H](CCN2C(=O)C2CC2)[C@H]1CO,5,/,-44,/,/,/,/
CC(C)CC#Cc1ccc2c(c1)O[C@H](CN(C)Cc1ccncc1)[C@@H](C)CN([C@H](C)CO)S2(=O)=O,11,122*,-77,104*,104*,30,105*
C[C@@H]1CCCCO[C@@H](CN(C)C(=O)Nc2ccc3c(c2)OCO3)[C@H](C)CN([C@@H](C)CO)C(=O)c2cc(NC(=O)Nc3ccc(F)cc3)ccc2O1,2,33,4,/,/,/,/
Cc1ccccc1S(=O)(=O)N1[C@@H](C#N)[C@@H](c2ccc(-c3ccccc3)cc2)[C@@H]1CO,13,102*,-28,101*,103*,50*,73*
COc1cccc(S(=O)(=O)N[C@@H]2CC[C@H](CC(=O)NCc3ccc(F)cc3)O[C@@H]2CO)c1,-4,26,-10,/,/,/,/
C[C@@H]1CN([C@H](C)CO)C(=O)Cc2cc(NC(=O)CCC(F)(F)F)ccc2O[C@H]1CN(C)Cc1ccc(C(=O)O)cc1,1,8,11,/,/,/,/
COCC(=O)Nc1ccc2c(c1)OC[C@H](C)N(CCc1ccccc1)C[C@H](C)[C@H](OC)CN(C)C2=O,/,-6,-1,/,/,/,/
C[C@H](CO)N1C[C@H](C)[C@H](CN(C)C(=O)Nc2cc(F)ccc2F)Oc2cc(-c3cccc(C#N)c3)ccc2S1(=O)=O,-1,/,-13,/,/,/,/
OCCSCC(O)CC(O)c1ccccc1 (stereo not given),-5,/,/,/,/,/,/
COc1ccc(CN(C)C[C@H]2OCCCC[C@@H](C)Oc3ccc(NS(=O)(=O)c4ccc(Cl)cc4)cc3C(=O)N([C@H](C)CO)C[C@H]2C)cc1,1,119*,-71,115*,92,34,106*
COCC(=O)N[C@H]1CC[C@H](CC(=O)NCc2ccc(Cl)cc2)O[C@@H]1CO,0,-33,7,/,/,/,/

# Compound activity from PubChem.
